These are literature values, as cited in PubChem BioAssay AID977611.

A short description of the data set: PubChem AID 977611. The settings on record: PDB protein-ligand complexes, literature Kd.

The whole screen tested about 3,900 compounds, of which about 3,900 (100%) were called active. No cut-off is given here; in the data, nearly all actives have Kd up to about 4200 µM. So high a share suggests a set chosen from earlier hits. The list shows a part of the results. Bridge positions count the residues as written; N and C are the ends. Square brackets hold non-standard residues; d marks the D form. Peptide text beside a SMILES is read from it. Orn(CH(NH2)2) = NC(N)NCCC[C@H](N)C(=O)O

What is called Kd is the constant that tells how readily two partners part at equilibrium. With `O=C1N=C(N=Nc2c(O)[nH]c3ccc(S(O)(O)O)cc23)S/C1=C\c1ccco1`, the Kd (protein: NUCLEOCAPSID PROTEIN P7, PDB entry 2m3z) was 0.27 µM (active).

`Oc1ccc2c3c1O[C@H]1c4[nH]c5ccccc5c4C[C@@]4(O)[C@@H](C2)N(CC2CC2)CC[C@]314`: the equilibrium dissociation constant (Kd) (protein: Soluble cytochrome b562, Delta-type opioid receptor chimeric protein, PDB entry 4n6h) is 0.00052 µM (active).

H-SPSGVFTFG-OH: the Kd (protein: Capsid protein p24, PDB entry 4u0c) is 49 µM (active) and the Kd (protein: Gag polyprotein, PDB entry 4u0d) is 49 µM (active).

Consider H-SSKPDIVG-OH, for which the Kd (protein: NprR, PDB entry 4gpk) is 0.03 µM (active).

Take `CC(C)[C@H](NC(=O)[C@H](CO[P+](O)(O)O)NC(=O)[C@H](Cc1cnc[nH]1)NC(=O)[C@@H](N)Cc1ccc(O)cc1)C(=O)N[C@H](C(=O)N[C@@H](CCCNC(N)N)C(=O)N[C@@H](Cc1ccc(O)cc1)C(=O)N[C@@H](C)C(=O)O)C(C)C`: under “protein: MOB kinase activator 1A, PDB entry 4jiz”, the Kd was 2.4 µM (active).

For H-KHWVYY-OH, under “PDB entry 1abt”, the Kd was 1.4 µM (active).

Turning to `OC[C@H]1O[C@@H](S[C@@H]2O[C@H](CO)[C@H](O)[C@H](O)[C@H]2O)[C@H](O)[C@@H](O)[C@H]1O`, the Kd (protein: Galectin-3, PDB entry 4jc1) is 50 µM (active).

`OC[C@H]1O[C@@H](S[C@@H]2O[C@H](CO)[C@H](O)[C@H](O)[C@@H]2O)[C@@H](O)[C@@H](O)[C@H]1O`: the equilibrium dissociation constant (Kd) (protein: Galectin-3, PDB entry 4jck) was 4300 µM (active).

`O=c1cccc2n1C[C@@H]1CNC[C@H]2C1`: the Kd (protein: Aplysia californica acetylcholine-binding protein (AChBP), PDB entry 4AFO) is 1.64 µM (active) and the dissociation constant Kd (protein: Aplysia californica acetylcholine-binding protein (AChBP), PDB entry 4bqt) is 1.64 µM (active).

For the compound `Cc1ccc(N2C(=O)C(=O)/C(=C(/O)c3ccccc3)[C@@H]2c2cc(Br)cs2)cc1C(=O)O`, the Kd (protein: Polymerase cofactor Ebola virus VP35, PDB entry 4ibd) is 215 µM (active).

`O=C1C(=O)N(c2ccc(Cl)c(C(=O)O)c2)[C@@H](c2cc(Br)cs2)/C1=C(\O)c1ccccc1`: the dissociation constant Kd (protein: Polymerase cofactor Ebola virus VP35, PDB entry 4ibe) was 70.6 µM (active).

On to `O=C(O)[C@H]1C2CCC(CC2)[C@@H]1Nc1nc(-c2c[nH]c3ncc(F)cc23)ncc1F`, for which, for the setting “protein: Influenza polymerase basic protein 2 (PB2), PDB entry 4p1u”, the Kd was 0.003 µM (active).

For the compound `O=C1C(=O)N(c2cccc(C(=O)O)c2)[C@@H](c2cc(Cl)c3c(c2)OCO3)/C1=C(\O)c1cccc(C(F)(F)F)c1`, the equilibrium dissociation constant (Kd) (protein: Polymerase cofactor Ebola virus VP35, PDB entry 4ibi) is 73 µM (active).

Take `O=C(O)c1cccc(N2C(=O)C(O)=C(C(=O)c3ccc(Cl)s3)[C@@H]2c2cc(Cl)c3c(c2)OCO3)c1`: under “protein: Polymerase cofactor Ebola virus VP35, PDB entry 4ibk”, the dissociation constant Kd was 50.4 µM (active).

For `Cc1cccc(/C(O)=C2\C(=O)C(=O)N(c3ccc(CC(=O)O)cc3)[C@H]2c2cc(Cl)c3c(c2)OCO3)c1`, the equilibrium dissociation constant (Kd) (protein: Polymerase cofactor Ebola virus VP35, PDB entry 4ibg) is 108 µM (active).

Turning to `O=C(O)Cc1ccc(N2C(=O)C(=O)/C(=C(/O)c3ccccc3Cl)[C@@H]2c2ccccc2Cl)cc1`, where the note is “protein: Polymerase cofactor Ebola virus VP35, PDB entry 4ibc”, the Kd is 1050 µM (active).

Consider `O=C1C(=O)N(c2cccc(C(=O)O)c2)[C@@H](c2cccc(C(F)(F)F)c2)/C1=C(\O)c1cccc(C(F)(F)F)c1`, for which the Kd (protein: Polymerase cofactor Ebola virus VP35, PDB entry 4ibj) is 47 µM (active).

`CCN1c2cc(N)ccc2-c2ccc(N)cc2[C@H]1c1ccccc1`: the dissociation constant Kd (protein: Putative regulatory protein, PDB entry 3vvy) is 14.6 µM (active).

In the case of `CO[C@@H]1O[C@@H](C)[C@@H](O)[C@@H](O)[C@@H]1O`, the equilibrium dissociation constant (Kd) (protein: Ralstonia solanacearum fucose-binding lectin protein, PDB entry 4csd) is 1.23 µM (active).

For the compound `Nc1c(O)n(Cc2ccccc2)c(=O)[nH]c1=O`, the Kd (protein: Glucose-1-phosphate thymidylyltransferase (RmlA), PDB entry 3zll) was 0.395 µM (active) and the Kd (protein: Glucose-1-phosphate thymidylyltransferase (RmlA), PDB entry 4AS6) is 0.395 µM (active).

Turning to `C[C@@H](O)[C@H](NC(=O)[C@@H]1CCCN1C(=O)[C@H](CO)NC(=O)[C@@H](N)Cc1ccc(O)cc1)C(=O)N[C@@H](CO[P+](O)(O)O)C(=O)N1CCC[C@H]1C(=O)N[C@@H](CO)C(=O)O`, under “protein: CTD INTERACTING DOMAIN of RNA processing factor SCAF8, PDB entry 3d9m”, the Kd was 330 µM (active).

As to `C[C@@H](O)[C@H](NC(=O)[C@@H]1CCCN1C(=O)[C@H](CO[P+](O)(O)O)NC(=O)[C@@H](N)Cc1ccc(O)cc1)C(=O)N[C@@H](CO)C(=O)N1CCC[C@H]1C(=O)O`, the Kd (protein: CTD INTERACTING DOMAIN of RNA processing factor SCAF8, PDB entry 3d9n) is 90 µM (active).

In the case of `C[C@H](Nc1nc(-c2c[nH]c3ncc(Cl)cc23)ncc1F)C(=O)N(C)C`, the Kd (protein: Influenza polymerase basic protein 2 (PB2), PDB entry 4ncm) is 0.1 µM (active).

In the case of `CC(C)[C@H](NC(=O)[C@H](Cc1c[nH]c2ccccc12)NC(=O)[C@H](Cc1c[nH]cn1)NC(=O)[C@H](CCCCN)NC(=O)[C@H](Cc1c[nH]c2ccccc12)NC(=O)CNC(=O)[C@H](CCCNC(N)N)NC(=O)[C@@H](N)Cc1ccc(O)cc1)C(=O)N[C@@H](Cc1ccc(O)cc1)C(=O)N[C@@H](Cc1ccc(O)cc1)C(=O)N[C@H](C(=O)N[C@H]1CSSC[C@@H](C(=O)N2CCC[C@H]2C(=O)N[C@@H](CC(=O)O)C(=O)N[C@H](C(=O)N2CCC[C@H]2C(=O)N[C@@H](Cc2ccc(O)cc2)C(=O)O)[C@H](C)O)NC1=O)[C@@H](C)O`, the Kd (PDB entry 1idg) was 0.065 µM (active).

In the case of `CC(C)[C@H](NC(=O)[C@H](Cc1c[nH]c2ccccc12)NC(=O)[C@H](Cc1c[nH]cn1)NC(=O)[C@H](CCCCN)NC(=O)[C@H](Cc1c[nH]c2ccccc12)NC(=O)CNC(=O)[C@H](CCCNC(N)N)NC(=O)[C@@H](N)Cc1ccc(O)cc1)C(=O)N[C@@H](Cc1ccc(O)cc1)C(=O)N[C@@H](Cc1ccc(O)cc1)C(=O)N[C@H](C(=O)N[C@H]1CSSC[C@@H](C(=O)N2CCC[C@H]2C(=O)N[C@@H](CC(=O)O)C(=O)N[C@H](C(=O)N2CCC[C@H]2C(=O)N[C@@H](Cc2ccc(O)cc2)C(=O)O)[C@@H](C)O)NC1=O)[C@@H](C)O` (H-Y[Orn(CH(NH2)2)]GWKHWVYYTCCPDTPY-OH; disulfide 12-13), the dissociation constant (Kd) (protein: Cbtx, PDB entry 1lxh) is 0.065 µM (active).

Take `C[C@@H](C(=O)O)c1n[nH]c2nc(N)[nH]c(=O)c2c1=O`: where the note is “protein: Dihydropteroate Synthase, PDB entry 4daf”, the Kd was 0.076 µM (active).
